The values that follow come from PubChem BioAssay.

The structures appear in SMILES notation. Activity calls are given as the source filed them.

The subject of assay [1] is XIP peptide (Xip251-270) binding. In words: XIP fragment 251-270 binding compounds – biochemical, small-molecule microarray, fluorescence 635/667 nm, 0.1 µg/mL protein, primary screen (AID 1182). Conditions: fluorescent protein binding, 635 nm, higher = more signal, called active from +8 up or from −8 down.
For assay [2], the system named is XIP peptide (Xip251-270). In words: compounds binding XIP fragment 251-270 – biochemical, small-molecule microarray, fluorescence 635/667 nm, 0.5 µg/mL protein, primary screen (AID 1183). Conditions: fluorescence 635 nm, higher = more signal.
Assay [3] is described as follows: blood-stage malaria parasite viability loss – strain 3D7, DAPI fluorescence, 100 nL, primary screen (AID 1184).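 Also: parasites grown inside human red blood cells in medium with human serum.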 Conditions: P. falciparum 3D7 growth, 3 d, higher = more signal.
Assay [4] deals with Homeobox protein Hox-A13 (Mus musculus) (UniProt Q62424). In words: disruptors of Hoxa13 oligonucleotide interaction – biochemical, fluorescence polarization, labeled oligonucleotide, primary screen (AID 1185). Conditions: Hoxa13:DNA binding, 15 min, higher = more signal, called active from +8 up or from −8 down. Background: In fluorescence polarisation assays a small probe gives low polarisation when free and higher when bound to something large.
Sequence of Homeobox protein Hox-A13 (Mus musculus) (Q62424 whole entry, looked up): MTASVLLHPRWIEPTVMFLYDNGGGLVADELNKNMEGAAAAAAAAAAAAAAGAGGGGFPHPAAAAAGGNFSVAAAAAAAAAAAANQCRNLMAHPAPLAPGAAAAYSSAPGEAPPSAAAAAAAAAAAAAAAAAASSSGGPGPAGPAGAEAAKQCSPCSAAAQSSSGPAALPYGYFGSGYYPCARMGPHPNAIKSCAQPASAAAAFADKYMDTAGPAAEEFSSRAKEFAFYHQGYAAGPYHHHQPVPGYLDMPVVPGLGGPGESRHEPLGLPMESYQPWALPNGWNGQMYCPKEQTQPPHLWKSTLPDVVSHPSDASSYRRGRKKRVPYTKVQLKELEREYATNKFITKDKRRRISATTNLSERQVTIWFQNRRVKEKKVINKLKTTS

Regarding `CO[C@H]1COC(=O)[C@H](C)NC(=O)[C@@H](C)COC(=O)[C@H]2CCCN2C(=O)CC=C[C@H]1C`, the composite z-score in assay [1] was -0.077 (inactive); in assay [2], -0.143. Further, the z-score in assay [3] was 0.43; in assay [4], 0.24 (inactive).
For the compound `CCN1C(=O)[C@H]2[C@H]3[C@H](O)[C@H](O)CC(=NOC[C@H]4O[C@H](c5ccccc5)C=C[C@@H]4Oc4ccc(OC)cc4)[C@@H]3CC[C@H]2C1=O`, the composite z-score was 0.432 (inactive) in assay [1] and 0.704 in assay [2]. Further, the z-score was 0.188 in assay [3] and -10.8 (active) in assay [4].
For `CO[C@H]1COC(=O)CC=C[C@H](C)[C@@H](OC)COC(=O)[C@H](C)COC(=O)CC=C[C@@H]1C`, the composite z-score in assay [1] is 0.163 (inactive); in assay [2] it was -0.337. In addition, the results for the z-score in assay [3] and in assay [4] were 0.916 and 0.296 (inactive), respectively.
Regarding `CO[C@@H]1COC(=O)[C@@H]2CCCN2C(=O)[C@@H](C)COC(=O)CC=C[C@H]1C`, the composite z-score in assay [1] is 0.523 (inactive); in assay [2] it was 0.569. In addition, the z-score in assay [3] is 0.442; in assay [4], -0.236 (inactive).
As to `CC(C)=CCCC(C)=CCON=C1C[C@@H](O)[C@@H](O)[C@@H]2[C@@H]3C(=O)N(C(C)(C)C)C(=O)[C@@H]3CC[C@H]12`, the composite z-score in assay [1] was -0.007 (inactive); in assay [2], 0.427. Besides, the z-score in assay [3] was 1.46; in assay [4] it was 0.263 (inactive).
For the compound `CCOC(=O)NN=C1C[C@@H](O)[C@@H](O)[C@@H]2[C@@H]3C(=O)N(C(C)(C)C)C(=O)[C@@H]3CC[C@H]12`, the composite z-score was -0.188 (inactive) in assay [1] and 0.29 in assay [2]. Also, the results for the z-score in assay [3] and in assay [4] were 0.202 and 0.772 (inactive), respectively.
For `CO[C@@H]1COC(=O)CC=C[C@H](C)[C@H](OC)COC(=O)[C@H](C)NC(=O)CC=C[C@H]1C`, the values for the composite z-score in assay [1] and in assay [2] were -0.436 (inactive) and 0.82, respectively. In addition, the z-score in assay [3] is -0.382; in assay [4], 0.189 (inactive).
As to `CO[C@H]1COC(=O)CCC[C@@H](C)[C@H](OC)COC(=O)[C@@H](C)NC(=O)CC=C[C@@H]1C`, the composite z-score in assay [1] is -0.157 (inactive); in assay [2] it was -0.0673. In addition, the results for the z-score in assay [3] and in assay [4] were -1.29 and -1.94 (inactive), respectively.
As to `C=COC[C@@H]1CN2[C@@H](CC[C@@H](C)[C@@H]2c2ccc(Br)cc2)C(=O)O1`, the composite z-score was -0.0657 (inactive) in assay [1] and 0.103 in assay [2]. Moreover, the z-score in assay [3] is -0.977; in assay [4], -2.54 (inactive).
`CCOC(=O)[C@H](CC(C)C)NC(=O)CCC1CC(OC(=O)NCc2cccc3ccccc23)CC2(CCCC(COC(=O)NCc3cccc(C(F)(F)F)c3)O2)O1` (stereo partly drawn): the composite z-score in assay [1] is -0.364 (inactive); in assay [2] it was -0.298. Moreover, the z-score in assay [3] was 0.688; in assay [4], -0.443 (inactive).
In the same order, the values of `O=C1CCCC=C1C(O)CCCCBr` (stereo not drawn) are 0.26 (inactive), -0.165, -1.76 and -5.96 (inactive).
Turning to `C[n+]1ccc(-c2ccc(CO)cc2)cc1`, the composite z-score in assay [1] is 0.725 (inactive); in assay [2], -0.227. Besides, the z-score in assay [3] is 1.09; in assay [4], -2.76 (inactive).
For `O=C1[C@H]2[C@H]3[C@H](O)[C@H](O)CC(=NOC[C@@H](O)COCc4ccco4)[C@H]3CC[C@H]2C(=O)N1Cc1ccccc1`, the results for the composite z-score in assay [1] and in assay [2] were -0.227 (inactive) and 0.252, respectively. Besides, the z-score in assay [3] is 0.254; in assay [4], -2.38 (inactive).
With `C#CCCCON=C1C[C@@H](O)[C@@H](O)[C@@H]2[C@@H]3C(=O)N(c4ccc(F)cc4F)C(=O)[C@@H]3CC[C@H]12`, the composite z-score is 1.55 (inactive) in assay [1] and 0.683 in assay [2]. The results for the z-score in assay [3] and in assay [4] were -0.0103 and -0.42 (inactive), respectively.
With `CC(CCC(=O)OC[C@H]1O[C@H](C#Cc2ccccc2)C=C[C@@H]1Oc1ccc(C)cc1)=NO[C@H](C)c1cn([C@H](CO)Cc2ccccc2)nn1`, the composite z-score is 0.157 (inactive) in assay [1] and 0.662 in assay [2]. Further, the z-score is -0.563 in assay [3] and -2.88 (inactive) in assay [4].
With `CC(CCN1CCc2nc(-c3ccccc3)c(-c3ccccc3)cc2C1)=NOC[C@@H](O)[C@H]1O[C@@H]2OC(C)(C)O[C@@H]2[C@H]1O`, the composite z-score in assay [1] was 0.176 (inactive); in assay [2], 0.528. In addition, the figures for the z-score in assay [3] and in assay [4] were 0.688 and -5.63 (inactive), respectively.
Taken in the same sequence, the figures for `CCOC(=O)[C@H](CC(C)C)NC(=O)CCC1CC(OC(=O)NCCc2ccc(F)cc2)CC2(CCCC(COC(=O)NCCc3ccccc3OC)O2)O1` (stereo partly drawn) were 0.742 (inactive), 0.578, -1.89 and -2.36 (inactive).
Regarding `CCOC(=O)[C@H](CC(C)C)NC(=O)CCC1CC(OC(=O)NCc2ccc3c(c2)OCO3)CC2(CCCC(COC(=O)NCCCN3CCCC3=O)O2)O1` (stereo partly drawn), the values for the composite z-score in assay [1] and in assay [2] were -0.228 (inactive) and 0.6, respectively. The z-score in assay [3] was -1.61; in assay [4], -5.69 (inactive).
In the case of `CCN1C(=O)[C@H]2[C@H]3[C@H](O)[C@H](O)CC(=O)[C@@H]3CC[C@H]2C1=O`, the composite z-score in assay [1] was 0.221 (inactive); in assay [2] it was 0.488. Besides, the z-score in assay [3] was 1.51; in assay [4], 0.202 (inactive).
For `CCCCC#C[C@@H]1C=C[C@H](Oc2cc(OC)c(OC)c(OC)c2)[C@@H](COC(=O)OCC)O1`, the results for the composite z-score in assay [1] and in assay [2] were 0.392 (inactive) and 0.355, respectively. Also, the z-score is 0.421 in assay [3] and -5.07 (inactive) in assay [4].
For `COC(=O)C=CCCc1coc(C=CCNC(=O)OC)n1`, the composite z-score in assay [1] is 0.56 (inactive); in assay [2], 0.868. Also, the z-score in assay [3] is -0.92; in assay [4] it was -2.9 (inactive).
Take `CO[C@@H]1C=CCC(=O)N2CCC[C@H]2C(=O)OC[C@@H](C)C(=O)OC[C@H]1C`: the values for the composite z-score in assay [1] and in assay [2] were 0.229 (inactive) and 0.826, respectively. Moreover, the z-score in assay [3] is 0.432; in assay [4] it was 0.772 (inactive).
